Data taken from article PMC7819943, “Rice protein-binding microarrays: a tool to detect cis-acting elements near promoter regions in rice”.
Whole data set: some 39,000 sequences, median “fluorescence intensity (a.u.)” near 4,300, cut for the highest 2% near 39,000. This excerpt belongs to a sample that is enriched for the highest values.

Each sequence was assayed against T1, OsSMF1 (Oryza sativa, UniProt Q6ZLB0 1-436) (assay: protein-binding microarray (RPBM); PBS, 2% BSA, 51.3 ng/ul salmon testes DNA, 50 uM zinc acetate, 200 nM TF, 25 C, 1 h; high values mean tight binding). Details: protein: recombinant; tags: N-terminal polyhistidine and DsRed monomer fusion (pET32a); chain copies: 2; label: CyDye5-dUTP incorporated in the synthesized complementary strand; 3' TTTTT single-stranded linker to array surface; dsDNA, one strand shown.
T1 sequence: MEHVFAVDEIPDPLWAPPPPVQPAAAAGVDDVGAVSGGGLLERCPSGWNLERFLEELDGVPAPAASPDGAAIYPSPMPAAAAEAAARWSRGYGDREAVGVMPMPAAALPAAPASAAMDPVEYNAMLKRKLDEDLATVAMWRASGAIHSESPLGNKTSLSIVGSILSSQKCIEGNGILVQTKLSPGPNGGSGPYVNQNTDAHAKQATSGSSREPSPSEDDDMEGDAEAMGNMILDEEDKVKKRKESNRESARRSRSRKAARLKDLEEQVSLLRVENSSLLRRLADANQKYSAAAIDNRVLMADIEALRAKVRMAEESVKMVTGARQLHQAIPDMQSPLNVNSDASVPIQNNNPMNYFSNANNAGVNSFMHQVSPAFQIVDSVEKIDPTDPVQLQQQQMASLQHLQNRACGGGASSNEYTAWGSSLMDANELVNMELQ
Summary of the method: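 Transcription factors, each fused N-terminally to a polyhistidine tag and DsRed, were expressed in E. coli BL21-CodonPlus and purified on Ni–NTA. A custom Agilent array was made double-stranded by primer extension with Cy5-dUTP and blocked with 2% BSA. It was incubated with 200 nM protein in PBS, 2% BSA, salmon testes DNA and 50 µM zinc acetate at 25 °C for 1 h, then washed. The binding signal is per-feature fluorescence intensity (arbitrary units) read on an Axon 4000B scanner.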
For “ACCAGTCCCAAATCAAACAGTCCTACTAGTTGCATTTTGTCGGAGTCACCTAGTGCAG”, the binding signal was 47200 fluorescence intensity (a.u.).
In the case of “GCTTGCTCGCCGGCGGTGTGGGAATGATGACTCCCAGCCCCGGAGTCACCTAGTGCAG”, the binding signal is reported as 4050 fluorescence intensity (a.u.).
With “TGCGAGGTGGTGGTGATTGCTTCGTCGGCTGTTGATTTCTCGGAGTCACCTAGTGCAG” the binding signal was 3300 fluorescence intensity (a.u.).
With “TTTCTTTGGTTCAGCTGAACCATTATTTGTTGTTTTACTTCGGAGTCACCTAGTGCAG” the binding signal was 40700 fluorescence intensity (a.u.).
With “CCACGCGTCGTCGACGTACTGCGCGATGACGGCGGACTCGCGGAGTCACCTAGTGCAG” the binding signal was 4700 fluorescence intensity (a.u.).
“CAATTATCCGCAACGTATGGCTAGCTCAACCCTACTGTAACGGAGTCACCTAGTGCAG” was tested, and the binding signal was 3270 fluorescence intensity (a.u.).
“CGACGAGAAGGACACCTCCTCGGAAAAGGGAGGGCGTCGGCGGAGTCACCTAGTGCAG” was tested, and the binding signal was 44600 fluorescence intensity (a.u.).
“TATCATTTGTCAAACACACCCATATCCCATTTGCCAATCACGGAGTCACCTAGTGCAG” was tested, and the binding signal was 3890 fluorescence intensity (a.u.).
For “GTCACCTAAGTGCCATGTCAACGCCACGTGGAAAGAAGACCGGAGTCACCTAGTGCAG”, the binding signal was 25100 fluorescence intensity (a.u.).
“GTCGGATCCCCGCGCAATCATACACACGTGTCGCCGTCGCCGGAGTCACCTAGTGCAG” was tested, and the binding signal was 8730 fluorescence intensity (a.u.).
In the case of “ACCTGTATTTGTCATTATTTAGTGGACTCTGCTTAGTTCTCGGAGTCACCTAGTGCAG”, the binding signal is reported as 3390 fluorescence intensity (a.u.).
In the case of “AGTTGATAGGAGTAGCTTGAAGAAGCAGAGACAGCTAGATCGGAGTCACCTAGTGCAG”, the binding signal is reported as 37600 fluorescence intensity (a.u.).
With “AGCCCGGCCCACCACGGGGTTTCCCTCTTCTCTAGGCCCGCGGAGTCACCTAGTGCAG” the binding signal was 50600 fluorescence intensity (a.u.).
For “GAAACTTTCCTACGCACAAACTTTCAACTTTTACGTCACACGGAGTCACCTAGTGCAG”, the binding signal was 3340 fluorescence intensity (a.u.).
For “CTCAAAACCACACCGTTAAATGTTTTACCCTACTCTCGTACGGAGTCACCTAGTGCAG”, the binding signal was 39200 fluorescence intensity (a.u.).
For “AGCTGGCGGCTGGCGGGTGGTGGTGGTGGCTGGCGGCGGGCGGAGTCACCTAGTGCAG”, the binding signal was 4500 fluorescence intensity (a.u.).
For “AATCAATACAAAGTCTGAAAGCCATTATGGTGGCAGTAATCGGAGTCACCTAGTGCAG”, the binding signal was 61300 fluorescence intensity (a.u.).
With “AATATGGATTATTACCAAGAATTTATCCGTTGTTTTGCTACGGAGTCACCTAGTGCAG” the binding signal was 40700 fluorescence intensity (a.u.).
With “AGAAAACCTACACCCCGGGCTTCCGTTGCAACGTGACAACCGGAGTCACCTAGTGCAG” the binding signal was 13300 fluorescence intensity (a.u.).
With “GAGCGCGGAAGCCGGCGGCGGCCGTACGTGTTCGGCCGGCCGGAGTCACCTAGTGCAG” the binding signal was 3410 fluorescence intensity (a.u.).
“TGTAAGCATCAGCATGTCAAGGTTAACACCTCACTATCTCCGGAGTCACCTAGTGCAG” was tested, and the binding signal was 4630 fluorescence intensity (a.u.).
In the case of “ATTAAGCCCTCAATCGGCACAGGCGAGGAGTTCTCATCACCGGAGTCACCTAGTGCAG”, the binding signal is reported as 12000 fluorescence intensity (a.u.).
In the case of “AAGGTAGGTTGTAGAACTGATGATCTGTCAATGGTGAAATCGGAGTCACCTAGTGCAG”, the binding signal is reported as 4940 fluorescence intensity (a.u.).
In the case of “ATCATAGTATGCCGTACGGCCTGGACCTTCTGTCACGTGGCGGAGTCACCTAGTGCAG”, the binding signal is reported as 5660 fluorescence intensity (a.u.).
With “TCCAGTTTCGCGTAGCTGCGTGACAGTTCAATTGAACTCTCGGAGTCACCTAGTGCAG” the binding signal was 3200 fluorescence intensity (a.u.).
“GTAGAATTATAAAATATATTGTGTACACAATAGGTTTATGCGGAGTCACCTAGTGCAG” was tested, and the binding signal was 3330 fluorescence intensity (a.u.).
“GACAAAGTCACACTGTCACACGTATTACCGGTTACAAACTCGGAGTCACCTAGTGCAG” was tested, and the binding signal was 3940 fluorescence intensity (a.u.).
With “TTCATGCGCCCACATGACGTAGTGAATTAGTGGACTATGTCGGAGTCACCTAGTGCAG” the binding signal was 4570 fluorescence intensity (a.u.).
In the case of “GCACAACCGCACACGAGACGACGTCACCCACAACCGCACGCGGAGTCACCTAGTGCAG”, the binding signal is reported as 6040 fluorescence intensity (a.u.).
With “CCGGGGTGTCAGAAATCCAGGCCCACCCGTCAGCGACGCGCGGAGTCACCTAGTGCAG” the binding signal was 4130 fluorescence intensity (a.u.).
In the case of “GCAGGAGCAAAGCGCTTACTTTTGCCTCACACTGTATAGTCGGAGTCACCTAGTGCAG”, the binding signal is reported as 45400 fluorescence intensity (a.u.).
With “CTCCTTGTCCACGTGGCGGCCTCCGATTCGCTGCCACCTCCGGAGTCACCTAGTGCAG” the binding signal was 23900 fluorescence intensity (a.u.).
For “GGCAATCATCTTGAAGCATATCAACCCAACCTGATGTTGTCGGAGTCACCTAGTGCAG”, the binding signal was 28100 fluorescence intensity (a.u.).
With “AAAACTTGCAACTGCAATTCATGTCAATTTGCCACATCACCGGAGTCACCTAGTGCAG” the binding signal was 13200 fluorescence intensity (a.u.).
For “GACAACCGAACACGTCGAGCCAGCGAATGATGAAACCCCACGGAGTCACCTAGTGCAG”, the binding signal was 31800 fluorescence intensity (a.u.).
In the case of “CTCTGCACAATTGCACCAACCCCAAAGCTTGGCTAAGCTCCGGAGTCACCTAGTGCAG”, the binding signal is reported as 51000 fluorescence intensity (a.u.).
“ATATAGATCATCATCAAGACTACGTATTATTCACTATTCACGGAGTCACCTAGTGCAG” was tested, and the binding signal was 3160 fluorescence intensity (a.u.).
With “CCGATCTCCACCACCACCACCACCACGCGGGCGCGCGCACCGGAGTCACCTAGTGCAG” the binding signal was 4580 fluorescence intensity (a.u.).
For “TGTTAGAAAGTCTTATAATATAAAACGGAGGAAATATTTACGGAGTCACCTAGTGCAG”, the binding signal was 6480 fluorescence intensity (a.u.).
For “AGCGGTTTCGCTGACGTGGCGGTTAGGTGGCATTTGAATTCGGAGTCACCTAGTGCAG”, the binding signal was 23800 fluorescence intensity (a.u.).
In the case of “CTGGGAAATAGTGCTGCAGAGTCACTAGTTAGATCGAAATCGGAGTCACCTAGTGCAG”, the binding signal is reported as 3980 fluorescence intensity (a.u.).
“ATATTATATTAAATTTGTAGTTTTACGATAATATGGTAAACGGAGTCACCTAGTGCAG” was tested, and the binding signal was 25400 fluorescence intensity (a.u.).
With “AGAGCAGATCCCCTGTCACGCCGACGCCGCCGCCGCCACCCGGAGTCACCTAGTGCAG” the binding signal was 5410 fluorescence intensity (a.u.).
